Out of some 2,100 compounds screened, about 770 (37%) were called active. Some of the results follow. Unmarked numbers belong to inactive results.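 The calls were made as follows: active = by-eye trace score of 1 for enhancers or -1 for inhibitors, so actives lie on both sides (some results past the limit were not filed as active); inactive = score 0, or 3 fluorescent, or 4 baseline rise.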
Molecular target: G protein-activated inward rectifier potassium channel 2 (Homo sapiens) + G protein-activated inward rectifier potassium channel 1 (Homo sapiens) (UniProt P48051+P48549)
Experiment: GIRK1/2 thallium flux modulators, retest, confirmation, cell-based, HEK293 rmGlu8/hGIRK1/2, FluoZin-2 (AID 623911)
Conditions: HEK293 rmGlu8/hGIRK1/2, thallium flux FluoZin-2; actives lie on both sides; glutamate co-added at its EC20 level

Sequence of G protein-activated inward rectifier potassium channel 2 (Homo sapiens) + G protein-activated inward rectifier potassium channel 1 (Homo sapiens) (P48051 whole entry, looked up): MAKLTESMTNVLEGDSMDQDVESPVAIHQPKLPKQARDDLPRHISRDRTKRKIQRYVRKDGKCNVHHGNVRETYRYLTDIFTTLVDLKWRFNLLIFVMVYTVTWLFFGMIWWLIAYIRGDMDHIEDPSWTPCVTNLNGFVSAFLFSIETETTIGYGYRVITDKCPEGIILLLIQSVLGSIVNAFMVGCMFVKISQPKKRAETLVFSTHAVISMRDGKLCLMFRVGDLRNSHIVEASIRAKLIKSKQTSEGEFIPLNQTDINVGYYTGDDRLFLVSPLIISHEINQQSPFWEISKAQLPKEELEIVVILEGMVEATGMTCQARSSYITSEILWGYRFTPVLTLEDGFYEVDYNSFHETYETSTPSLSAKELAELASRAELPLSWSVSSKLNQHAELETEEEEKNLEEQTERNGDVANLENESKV
Sequence of G protein-activated inward rectifier potassium channel 2 (Homo sapiens) + G protein-activated inward rectifier potassium channel 1 (Homo sapiens) (P48549 whole entry, looked up): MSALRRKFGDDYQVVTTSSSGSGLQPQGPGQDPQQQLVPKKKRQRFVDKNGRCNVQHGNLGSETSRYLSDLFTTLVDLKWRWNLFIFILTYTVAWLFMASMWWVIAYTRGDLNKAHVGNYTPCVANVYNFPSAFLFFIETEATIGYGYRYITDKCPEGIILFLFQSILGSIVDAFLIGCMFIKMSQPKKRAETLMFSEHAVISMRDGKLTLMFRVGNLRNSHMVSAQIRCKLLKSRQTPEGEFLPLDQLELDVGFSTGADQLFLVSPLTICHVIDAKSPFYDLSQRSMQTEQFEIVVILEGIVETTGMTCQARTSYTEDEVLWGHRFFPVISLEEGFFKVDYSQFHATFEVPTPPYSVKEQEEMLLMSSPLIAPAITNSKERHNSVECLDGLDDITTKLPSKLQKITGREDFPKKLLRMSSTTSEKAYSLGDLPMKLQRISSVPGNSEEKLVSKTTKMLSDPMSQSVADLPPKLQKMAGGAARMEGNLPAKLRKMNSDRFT

Structure (SMILES) | manual score
N#Cc1c(-c2ccco2)nc(SCc2ccc(F)cc2)[nH]c1=O | 0
COC(=O)c1ccccc1NC(=S)NC(=O)COc1ccccc1 | 1 (active)
CC12CN(Cc3ccccc3)CC(C)(CN(Cc3ccccc3)C1)C2=NO | -1 (active)
NC(=O)CSc1ncnc2c1cnn2Cc1ccccc1 | 0
COc1ccc(C/C(C)=N/NC(=S)Nc2ccccc2)cc1 | 0
CCCCN(CCCC)C(=S)NC(=O)C(C)(C)C | 1 (active)
S=c1[nH]nc(-c2ccc(Br)o2)n1Cc1ccccc1 | 1 (active)
Cc1ccc(C2CC2c2n[nH]c(=S)n2-c2ccc(C)cc2)cc1 (stereo not drawn) | 0
COc1ccccc1C(c1nnnn1CCc1ccccc1)N1CCCCCC1 (stereo not drawn) | -1 (active)
CCOc1ccccc1N1CCN(C(=O)c2cc3c(s2)CCC3)CC1 | -0.5
Cc1cccc(S(=O)(=O)NC(Cc2c[nH]c3ccccc23)C(=O)O)c1 (stereo not drawn) | 0
CCCn1c(O)c(N=NC(=O)c2ccco2)c2ccccc21 | 1 (active)
Cc1ccc(CSc2ncnc3c2cnn3-c2ccc(C)cc2)cc1 | 1 (active)
CC(=O)c1ccc(N2CCCC2)c(F)c1 | 0
COc1ccccc1N1CCN(C(=O)CCn2c(=O)[nH]c3ccsc3c2=O)CC1 | 0
COC(=O)c1ccc(NS(=O)(=O)c2ccc(SC)cc2)cc1 | 0
C/C(=N\NC(=O)c1ccccc1O)c1ccc(Br)s1 | 0.5
Cc1noc(C)c1CSc1nc2ccccc2c(=O)n1-c1ccc(F)cc1F | 0
O=C(Nc1nnc(-c2ccc(Cl)cc2)o1)c1nc2ccccc2s1 | 1 (active)
CCN(C(=O)CN1CCN(c2ccccc2O)CC1)c1c(N)n(Cc2ccccc2)c(=O)[nH]c1=O | 0
Cc1cccc(OCC(=O)NC(=S)N2CCCc3ccccc32)c1 | 0
COc1cc(/C=C2/C(=O)N=C(N)N2C)cc(OC)c1OC | 0
Cc1nn(-c2ccccc2)c(OC(=O)c2cccs2)c1S(=O)(=O)c1ccccc1 | 0
CCOC(=O)C1=C(C)NC2=C(C(=O)C(C(=O)OCC)C(c3cccc(OC)c3)C2)C1c1ccccn1 (stereo not drawn) | 0
CC(C)C(=O)OCC(=O)Nc1ccc(N=Nc2ccccc2)cc1 | 0
CN1/C(=C\C=C2/C(=O)Oc3ccccc3C2=O)C(C)(C)c2ccccc21 | 3
O=C(NC(=S)Nc1ccc2oc(-c3cccnc3)nc2c1)c1cccc(Cl)c1 | 0
CCOc1ccc(N2C(=O)/C(=C/c3cc(OC)c(OC)c(OC)c3)N(CC(=O)OC)C2=S)cc1 | 0
